According to the supplement of paper PMC11001985:

compound: C#CCNC(=O)CCSSCCC(=O)NCCc1ccc(C=O)c(C=O)c1; experiment: lysine labeling ratio R10:1 (500 µM / 50 µM probe), SILAC-ABPP in living cells; higher = lower intrinsic lysine reactivity toward the probe, active = 2 or less; conditions: HeLa; probe concentrations 500 vs 50 µM
Summary of the method: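 In PBS at room temperature, living HeLa cells grown with SILAC light or heavy labels were treated with 50 µM or 500 µM of an alkyne-tagged, disulfide-linked lysine probe, with label swaps in both directions. Analysis was by LC-MS/MS on a TIMS-TOF Pro after click to biotin-azide, neutravidin capture and DTT release. For each lysine, R is the median across forward and reverse replicates of the filtered median high-probe/low-probe MS1 peptide ratio, capped at 20.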

Sequence of UniProt Q14204 (Q14204 whole entry): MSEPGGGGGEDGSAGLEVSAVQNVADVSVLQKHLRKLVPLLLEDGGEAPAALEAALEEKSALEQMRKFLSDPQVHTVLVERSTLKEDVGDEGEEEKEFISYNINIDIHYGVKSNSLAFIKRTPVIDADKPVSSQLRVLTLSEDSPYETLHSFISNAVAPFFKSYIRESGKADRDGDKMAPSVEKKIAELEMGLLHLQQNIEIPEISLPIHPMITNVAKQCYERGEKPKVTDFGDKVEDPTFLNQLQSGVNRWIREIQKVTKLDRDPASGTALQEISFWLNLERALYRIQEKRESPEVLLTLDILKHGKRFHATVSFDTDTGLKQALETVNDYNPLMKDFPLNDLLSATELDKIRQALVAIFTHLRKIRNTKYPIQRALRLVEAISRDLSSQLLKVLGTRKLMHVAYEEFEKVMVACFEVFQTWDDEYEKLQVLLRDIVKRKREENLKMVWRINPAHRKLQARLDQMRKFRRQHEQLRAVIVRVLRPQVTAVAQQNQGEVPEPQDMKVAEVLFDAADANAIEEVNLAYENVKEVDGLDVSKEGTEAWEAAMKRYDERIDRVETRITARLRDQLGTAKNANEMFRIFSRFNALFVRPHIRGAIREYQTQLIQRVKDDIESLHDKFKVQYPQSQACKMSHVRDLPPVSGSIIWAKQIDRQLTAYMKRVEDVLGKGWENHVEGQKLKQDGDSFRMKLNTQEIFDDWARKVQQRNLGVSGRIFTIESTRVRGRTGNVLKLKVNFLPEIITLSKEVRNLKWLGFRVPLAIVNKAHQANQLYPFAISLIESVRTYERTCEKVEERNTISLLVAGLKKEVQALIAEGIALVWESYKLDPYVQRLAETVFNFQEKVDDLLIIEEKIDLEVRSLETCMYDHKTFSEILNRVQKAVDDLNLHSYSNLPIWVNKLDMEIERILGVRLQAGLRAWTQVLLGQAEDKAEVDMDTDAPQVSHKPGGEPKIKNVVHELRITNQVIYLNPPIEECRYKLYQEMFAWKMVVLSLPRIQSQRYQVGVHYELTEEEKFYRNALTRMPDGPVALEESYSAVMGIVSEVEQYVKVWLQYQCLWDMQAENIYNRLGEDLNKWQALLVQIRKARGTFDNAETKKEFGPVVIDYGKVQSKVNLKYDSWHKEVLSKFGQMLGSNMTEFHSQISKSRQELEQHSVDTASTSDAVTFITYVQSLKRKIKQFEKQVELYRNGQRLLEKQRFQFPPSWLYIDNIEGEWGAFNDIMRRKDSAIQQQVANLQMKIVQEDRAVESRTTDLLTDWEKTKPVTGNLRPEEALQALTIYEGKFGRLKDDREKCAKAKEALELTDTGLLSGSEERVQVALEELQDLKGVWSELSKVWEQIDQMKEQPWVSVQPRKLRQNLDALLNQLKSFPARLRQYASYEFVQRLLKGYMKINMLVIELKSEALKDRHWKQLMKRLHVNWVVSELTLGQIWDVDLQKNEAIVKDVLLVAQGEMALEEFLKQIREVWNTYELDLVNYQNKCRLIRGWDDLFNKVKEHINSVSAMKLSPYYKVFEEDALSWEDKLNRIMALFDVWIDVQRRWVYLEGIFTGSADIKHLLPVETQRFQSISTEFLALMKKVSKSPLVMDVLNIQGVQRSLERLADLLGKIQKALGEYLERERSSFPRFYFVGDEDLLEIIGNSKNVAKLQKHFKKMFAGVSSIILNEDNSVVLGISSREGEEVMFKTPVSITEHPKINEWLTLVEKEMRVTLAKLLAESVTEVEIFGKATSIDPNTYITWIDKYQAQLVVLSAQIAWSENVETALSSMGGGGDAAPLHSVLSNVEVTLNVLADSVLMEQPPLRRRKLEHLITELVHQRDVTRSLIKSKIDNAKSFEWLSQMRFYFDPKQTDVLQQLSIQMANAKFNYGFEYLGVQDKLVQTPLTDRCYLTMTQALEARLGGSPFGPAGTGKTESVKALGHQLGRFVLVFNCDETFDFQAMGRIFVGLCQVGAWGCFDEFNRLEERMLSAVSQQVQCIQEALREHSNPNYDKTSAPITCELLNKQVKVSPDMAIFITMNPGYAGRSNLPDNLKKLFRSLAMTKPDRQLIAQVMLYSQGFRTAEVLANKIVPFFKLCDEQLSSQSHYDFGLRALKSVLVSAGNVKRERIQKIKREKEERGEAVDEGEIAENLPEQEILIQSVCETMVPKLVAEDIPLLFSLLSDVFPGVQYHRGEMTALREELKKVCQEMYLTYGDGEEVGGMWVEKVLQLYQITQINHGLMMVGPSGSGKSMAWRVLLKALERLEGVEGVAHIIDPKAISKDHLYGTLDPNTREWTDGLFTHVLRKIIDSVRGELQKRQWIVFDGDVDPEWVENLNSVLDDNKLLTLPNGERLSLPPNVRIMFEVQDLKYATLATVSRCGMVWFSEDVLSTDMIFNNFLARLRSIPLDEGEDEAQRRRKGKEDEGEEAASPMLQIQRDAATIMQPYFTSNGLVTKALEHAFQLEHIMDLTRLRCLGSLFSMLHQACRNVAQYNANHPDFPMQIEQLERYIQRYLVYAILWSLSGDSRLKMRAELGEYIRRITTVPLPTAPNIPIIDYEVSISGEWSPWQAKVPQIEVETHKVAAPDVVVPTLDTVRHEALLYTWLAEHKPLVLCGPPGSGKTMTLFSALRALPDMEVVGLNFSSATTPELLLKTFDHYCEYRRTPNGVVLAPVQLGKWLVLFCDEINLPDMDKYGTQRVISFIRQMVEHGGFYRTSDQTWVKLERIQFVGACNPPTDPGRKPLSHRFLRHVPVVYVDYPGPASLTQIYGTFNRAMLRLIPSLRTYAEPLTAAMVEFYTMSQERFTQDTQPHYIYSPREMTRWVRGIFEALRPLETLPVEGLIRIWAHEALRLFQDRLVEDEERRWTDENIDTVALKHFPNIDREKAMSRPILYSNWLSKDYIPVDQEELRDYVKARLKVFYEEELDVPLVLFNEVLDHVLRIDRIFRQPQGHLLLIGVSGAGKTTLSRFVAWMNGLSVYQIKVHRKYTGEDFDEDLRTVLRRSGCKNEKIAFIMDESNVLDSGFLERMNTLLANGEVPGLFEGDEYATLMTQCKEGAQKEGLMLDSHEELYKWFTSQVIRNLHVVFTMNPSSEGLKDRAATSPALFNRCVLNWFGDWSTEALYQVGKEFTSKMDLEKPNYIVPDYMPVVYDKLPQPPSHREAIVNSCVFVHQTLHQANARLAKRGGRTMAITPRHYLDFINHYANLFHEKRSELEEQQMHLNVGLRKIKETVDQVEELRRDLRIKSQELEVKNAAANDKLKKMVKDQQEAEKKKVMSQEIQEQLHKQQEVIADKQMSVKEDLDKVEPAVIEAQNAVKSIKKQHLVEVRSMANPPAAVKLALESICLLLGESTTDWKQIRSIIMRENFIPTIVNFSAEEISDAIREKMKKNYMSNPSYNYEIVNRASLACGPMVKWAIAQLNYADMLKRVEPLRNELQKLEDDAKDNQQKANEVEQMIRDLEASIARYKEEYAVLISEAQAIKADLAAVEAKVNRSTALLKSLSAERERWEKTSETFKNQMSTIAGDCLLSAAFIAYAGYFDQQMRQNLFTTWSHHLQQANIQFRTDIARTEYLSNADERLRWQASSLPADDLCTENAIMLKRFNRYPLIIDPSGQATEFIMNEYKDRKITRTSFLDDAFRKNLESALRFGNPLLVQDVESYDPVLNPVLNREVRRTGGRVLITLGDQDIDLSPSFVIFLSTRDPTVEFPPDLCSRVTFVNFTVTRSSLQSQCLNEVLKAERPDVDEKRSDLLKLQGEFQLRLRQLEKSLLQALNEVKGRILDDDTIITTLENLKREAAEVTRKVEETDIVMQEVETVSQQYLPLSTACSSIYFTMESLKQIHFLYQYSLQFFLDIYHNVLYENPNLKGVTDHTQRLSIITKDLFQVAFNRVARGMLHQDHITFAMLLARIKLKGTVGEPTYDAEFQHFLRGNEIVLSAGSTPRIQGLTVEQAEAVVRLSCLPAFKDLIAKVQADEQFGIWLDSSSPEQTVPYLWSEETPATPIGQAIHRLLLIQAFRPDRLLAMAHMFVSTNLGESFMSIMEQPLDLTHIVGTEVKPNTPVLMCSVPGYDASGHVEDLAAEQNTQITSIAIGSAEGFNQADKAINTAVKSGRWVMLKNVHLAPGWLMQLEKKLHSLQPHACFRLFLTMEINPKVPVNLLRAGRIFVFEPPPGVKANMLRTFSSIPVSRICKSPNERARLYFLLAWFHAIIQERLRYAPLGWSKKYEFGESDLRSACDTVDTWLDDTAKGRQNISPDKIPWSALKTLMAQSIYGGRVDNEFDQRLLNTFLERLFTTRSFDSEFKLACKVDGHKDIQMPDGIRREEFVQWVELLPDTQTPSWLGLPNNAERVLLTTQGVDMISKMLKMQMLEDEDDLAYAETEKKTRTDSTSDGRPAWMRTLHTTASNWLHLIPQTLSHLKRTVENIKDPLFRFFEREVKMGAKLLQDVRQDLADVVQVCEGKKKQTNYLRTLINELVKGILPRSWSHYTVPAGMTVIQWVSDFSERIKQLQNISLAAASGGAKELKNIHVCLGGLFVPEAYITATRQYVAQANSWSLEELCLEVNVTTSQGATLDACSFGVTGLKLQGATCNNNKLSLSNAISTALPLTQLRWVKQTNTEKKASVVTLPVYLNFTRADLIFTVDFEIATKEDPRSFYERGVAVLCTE
Sequence of UniProt P15328 (P15328 whole entry, looked up): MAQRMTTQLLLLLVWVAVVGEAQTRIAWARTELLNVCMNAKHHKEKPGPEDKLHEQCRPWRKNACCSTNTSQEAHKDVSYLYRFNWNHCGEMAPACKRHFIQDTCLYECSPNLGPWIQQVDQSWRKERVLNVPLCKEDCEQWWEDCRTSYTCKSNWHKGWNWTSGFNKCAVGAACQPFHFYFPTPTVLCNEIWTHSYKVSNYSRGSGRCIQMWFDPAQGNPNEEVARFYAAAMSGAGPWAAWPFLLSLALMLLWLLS
Sequence of UniProt P54851 (P54851 whole entry): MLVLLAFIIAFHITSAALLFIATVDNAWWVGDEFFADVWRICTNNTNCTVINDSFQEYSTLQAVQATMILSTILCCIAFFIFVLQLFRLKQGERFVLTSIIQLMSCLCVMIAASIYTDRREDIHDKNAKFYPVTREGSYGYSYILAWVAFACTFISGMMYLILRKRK

Row | Target | lysine labeling ratio R10:1
1 | DYNC1H1 (lysine site: K371) (UniProt Q14204) | 1.14 (active)
2 | CCT4 (lysine site: K21) (UniProt P50991) | 3.58 (inactive)
3 | PDIA3 (lysine site: K347) (UniProt P30101) | 5.72 (inactive)
4 | IGF2R (lysine site: K1776) (UniProt P11717) | 2.48 (inactive)
5 | DSG2 (lysine site: K251) (UniProt Q14126) | 8.19 (inactive)
6 | LRPAP1 (lysine site: K65) (UniProt P30533) | 4.18 (inactive)
7 | RDX (lysine site: K556) (UniProt P35241) | 1.52 (active)
8 | FOLR1 (lysine site: K62) (UniProt P15328) | 5.42 (inactive)
9 | IGF2R (lysine site: K1924) (UniProt P11717) | 3.04 (inactive)
10 | PAICS (lysine site: K261) (UniProt P22234) | 0.93 (active)
11 | BCAP31 (lysine site: K176) (UniProt P51572) | 0.745 (active)
12 | CCT7 (lysine site: K250) (UniProt Q99832) | 1.57 (active)
13 | TGFBI (lysine site: K53) (UniProt Q15582) | 1.28 (active)
14 | AHCY (lysine site: K20) (UniProt P23526) | 1.54 (active)
15 | TAGLN2 (lysine site: K154) (UniProt P37802) | 1.43 (active)
16 | FLNA (lysine site: K1593) (UniProt P21333) | 2.69 (inactive)
17 | B2M (lysine site: K111) (UniProt P61769) | 15.6 (inactive)
18 | LAMC1 (lysine site: K1354) (UniProt P11047) | 1.67 (active)
19 | FZD1 (lysine site: K273) (UniProt Q9UP38) | 4.28 (inactive)
20 | CACNA2D1 (lysine site: K146) (UniProt P54289) | 5.1 (inactive)

Row | Target | lysine labeling ratio R10:1
21 | UniProt P54851 (lysine site: K129) | 4.76 (inactive)
22 | FOLR1 (lysine site: K76) (UniProt P15328) | 3.42 (inactive)
23 | DYNC1H1 (lysine site: K4406) (UniProt Q14204) | 3.65 (inactive)
24 | MSLN (lysine site: K307) (UniProt Q13421) | 1.74 (active)
25 | ROBO1 (lysine site: K516) (UniProt Q9Y6N7) | 4.56 (inactive)
26 | EGFR (lysine site: K226) (UniProt P00533) | 11 (inactive)
27 | DYNC1H1 (lysine site: K2239) (UniProt Q14204) | 6.84 (inactive)
28 | ROBO1 (lysine site: K282) (UniProt Q9Y6N7) | 2.01 (inactive)
29 | SERPINH1 (lysine site: K410) (UniProt P50454) | 4.84 (inactive)
30 | UniProt Q15149 (lysine site: K2154) | 1.47 (active)
31 | UniProt P05787 (lysine site: K465) | 5.11 (inactive)
32 | UniProt Q96JJ7 (lysine site: K119) | 3.06 (inactive)
33 | AGRN (lysine site: K1934) (UniProt O00468) | 2.08 (inactive)
34 | UniProt Q9UKX5 (lysine site: K402) | 0.975 (active)
35 | MCAM (lysine site: K185) (UniProt P43121) | 3.4 (inactive)
36 | UniProt P05787 (lysine site: K472) | 2.67 (inactive)
37 | ENO1 (lysine site: K262) (UniProt P06733) | 2.83 (inactive)
38 | UniProt Q13275 (lysine site: K62) | 3.35 (inactive)
39 | UniProt P62805 (lysine site: K17) | 2.71 (inactive)
40 | FAT4 (lysine site: K2570) (UniProt Q6V0I7) | 3.02 (inactive)
